In PubChem BioAssay one finds composite z-score and z-score data, which are given here for 16 molecules.

Experiment [1] deals with Human papillomavirus type 1a protein E7 (residues 44-93). The experiment is described as follows: HPV1a E7 fragment binders on microarrays, primary screen, biochemical, small-molecule microarray, residues 44-93, 635 nm fluorescence (AID 1108).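 Further: E7 fragment applied at 1 µg/mL in TBST for 1 h at 4 C; score combines spot fluorescence with its signal to noise ratio.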 Conditions: small-molecule microarray binding, fluorescence 635 nm; higher = more signal.
A short description of experiment [2]: modulators of HCV replicon luciferase signal, primary screen, HCV replication inhibitor project, Huh7 cells, luciferase reporter (AID 1109).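 Further: huh7 hepatoma cells harbouring a luciferase neomycin HCV replicon reporter; luciferase luminescence as measure of HCV replicon replication; test concentration not given here.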 As to conditions: 48 h, higher = more signal.
Experiment [3] concerns the target Left-right determination factor 2 (Homo sapiens) (UniProt O00292). The experiment is described as follows: LEFTY2 binders on small-molecule microarrays, primary screen, biochemical, small-molecule microarray, 635 nm fluorescence scan (AID 1110). Conditions: LEFTY2 binding, higher = more signal.
Experiment [4] addresses Calmodulin-1 (Homo sapiens) (UniProt P0DP23). The experiment is described as follows: CALM1 binders on microarrays, EGTA buffer, profiling panel, biochemical, small-molecule microarray, Cy5-labelled CALM1 (AID 1111).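 Further: labelled calmodulin applied in Tris saline Tween buffer holding calcium plus EGTA and DTT.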 Conditions: Cy5-CALM1 binding fluorescence, higher = more signal.
Experiment [5] shares this target. The experiment is described as follows: calcium-bound CALM1 binders on microarrays, profiling panel, artefact control for SMM control-protein annotation, biochemical, small-molecule microarray, Cy5-labelled CALM1, plus calcium (AID 1112).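 Further: score merges spot fluorescence with signal to noise from triplicate slides.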 Conditions: Cy5-CALM1 binding fluorescence, higher = more signal.
Experiment [6] can be described thus: small-molecule microarray binders of probe aWnt5a, primary screen, biochemical, biotinylated probe, 635/667 nm fluorescence (AID 1113).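 Further: score merges 667 nm fluorescence intensity with signal-to-noise per printed feature.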 As to conditions: higher = more signal.
The nature of experiment [7]: small-molecule microarray binders of probe aShh, primary screen, biochemical, biotinylated probe, 635/667 nm fluorescence (AID 1114).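 Further: probe is biotin-labelled aShh protein from a stem cell growth factor screen; measures binding of labelled protein to compounds printed on the slide; score merges feature fluorescence at 667 nm with signal-to-noise.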 As to conditions: higher = more signal.
The nature of experiment [8]: small-molecule microarray binders of probe aNog, primary screen, biochemical, biotinylated probe, 635/667 nm fluorescence (AID 1115).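 Further: probe is biotinylated aNog protein used at 0.15 µg/mL for 1 h at 4 C; z-score combines 667 nm fluorescence of each spot with its signal to noise.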 Conditions: higher = more signal.
In experiment [9] the target is Torsin-1A-interacting protein 1 (Homo sapiens) (UniProt Q5JTV8). As to the kind of experiment: LAP1 binders from COS7 cell lysate, primary screen, small-molecule microarray, 635/667 nm fluorescence (AID 1116). Conditions: COS7-hLAP1 lysate binding, 635 nm fluorescence, higher = more signal.
The target in experiment [10] is Alpha-bungarotoxin (Bungarus multicinctus) (UniProt P60615). As to the kind of experiment: alpha-bungarotoxin binders on microarray, profiling panel, artefact control for SMM control protein annotation, biochemical, small-molecule microarray, Alexa647 label, 635/667 nm fluorescence (AID 1117). As to conditions: alpha-BTX-A647 binding fluorescence, higher = more signal.
Sequence of Alpha-bungarotoxin (Bungarus multicinctus) (P60615 whole entry, looked up): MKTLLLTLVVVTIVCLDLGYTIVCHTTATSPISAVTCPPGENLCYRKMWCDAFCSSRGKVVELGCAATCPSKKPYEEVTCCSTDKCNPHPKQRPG

Sequence of Torsin-1A-interacting protein 1 (Homo sapiens) (Q5JTV8 whole entry, looked up): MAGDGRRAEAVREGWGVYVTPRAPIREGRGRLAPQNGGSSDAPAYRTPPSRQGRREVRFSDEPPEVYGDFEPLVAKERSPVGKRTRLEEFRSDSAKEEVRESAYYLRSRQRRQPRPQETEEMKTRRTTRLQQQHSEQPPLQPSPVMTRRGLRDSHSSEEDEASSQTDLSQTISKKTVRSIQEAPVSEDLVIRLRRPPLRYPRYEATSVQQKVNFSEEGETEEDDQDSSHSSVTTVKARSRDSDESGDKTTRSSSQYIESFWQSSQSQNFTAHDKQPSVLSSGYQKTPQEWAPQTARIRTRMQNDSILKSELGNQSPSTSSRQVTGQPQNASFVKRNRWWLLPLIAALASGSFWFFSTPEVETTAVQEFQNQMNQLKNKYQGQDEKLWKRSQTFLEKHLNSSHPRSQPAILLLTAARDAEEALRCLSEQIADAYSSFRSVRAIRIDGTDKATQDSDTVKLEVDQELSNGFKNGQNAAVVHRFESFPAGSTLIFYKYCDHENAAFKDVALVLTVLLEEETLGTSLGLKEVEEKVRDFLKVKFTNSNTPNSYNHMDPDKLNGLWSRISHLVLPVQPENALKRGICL
Sequence of Left-right determination factor 2 (Homo sapiens) (O00292 whole entry, looked up): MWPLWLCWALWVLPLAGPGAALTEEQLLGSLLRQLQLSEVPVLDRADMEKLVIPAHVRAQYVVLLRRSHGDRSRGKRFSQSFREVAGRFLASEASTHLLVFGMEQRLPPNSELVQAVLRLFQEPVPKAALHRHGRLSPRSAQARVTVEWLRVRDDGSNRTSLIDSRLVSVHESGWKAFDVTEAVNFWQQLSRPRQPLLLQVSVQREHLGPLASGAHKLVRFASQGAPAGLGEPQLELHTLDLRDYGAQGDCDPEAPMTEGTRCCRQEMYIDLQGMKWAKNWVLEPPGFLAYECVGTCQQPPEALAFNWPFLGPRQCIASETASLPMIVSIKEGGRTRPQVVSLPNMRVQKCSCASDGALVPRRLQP

Take `O=C1O[C@H](c2ccccc2)[C@H](c2ccccc2)N2[C@H]1[C@@H](C(=O)Nc1nc3ccccc3s1)[C@]1(C(=O)Nc3ccc(C#CC4(O)CCCCCC4)cc31)[C@H]2c1ccc(OCCO)cc1`: the composite z-score was 0.877 in experiment [1]; 0.426 in experiment [3]; 1.91 in [4]; 0.0521 in experiment [5]; -0.0381 in experiment [6]; -0.0446 in experiment [7]. Besides, the results for the composite z-score in [8], in experiment [9] and in experiment [10] were 0.287, 1.55 and 1.77, respectively. In experiment [2], this molecule showed a z-score of -2.09.

`[N-]=[N+]=NCc1ccccc1C[C@]1(C(=O)O)N=C(c2ccc(OCCCO)cc2)O[C@H]1c1ccccc1N=[N+]=[N-]`: the composite z-score was determined as 1.18 in experiment [1]; 0.11 in experiment [3]; 1.23 in experiment [4]; 0.0606 in experiment [5]; 0.0919 in experiment [6]; 0.0639 in experiment [7]. Besides, the values for the composite z-score in experiment [8], in experiment [9] and in [10] were 1.59, 1.46 and 1.76, respectively. The same molecule yielded a z-score in experiment [2] of -1.11.

In the case of `COc1ccc([C@H]2C[C@H]3C(Br)=C[C@@H]2C(=O)[C@]32CO2)cc1`, the composite z-score in experiment [1] is -0.693; in [3], 0.446; in experiment [4], -0.0833; in [5], -0.798; in experiment [6], 0.0136; in experiment [7], -0.138. In addition, the composite z-score in experiment [8] is -0.158; in experiment [9], 0.252; in [10], 0.29. Further, the z-score in [2] is -2.46.

As to `CC(C)(C)OC(=O)CC[C@@]12N=C(c3ccc(OCCCO)cc3)O[C@@H]1c1ccccc1N(CCS(=O)(=O)c1ccccc1)C2=O`, the composite z-score in experiment [1] was 1.08; in [3], 0.374; in [4] it was 0.887; in [5] it was 0.105; in experiment [6], -0.0203; in [7], -0.0035. Also, the composite z-score in experiment [8] is -0.335; in experiment [9], 0.642; in experiment [10], 1.35. Further, the z-score in experiment [2] was -0.831.

Regarding `CCCC#C[Si](O[C@H](CC)c1cn([C@H](CO)Cc2ccccc2)nn1)(C(C)C)C(C)C`, the composite z-score in experiment [1] was 1.08; in experiment [3], 0.728; in experiment [4], 0.486; in [5], -0.0381; in [6], 0.0597; in [7], -0.0866. For the same molecule, the figures for the composite z-score in experiment [8], in experiment [9] and in [10] were 0.26, 0.761 and 0.701, respectively. In experiment [2], this molecule yielded a z-score of -0.256.

As for `Cc1ccc(C(C)CC(O)C2C=CC3C(=O)N(c4ccccc4)C(=O)C3N2Nc2ccc([N+](=O)[O-])cc2)o1` (stereo not given), the composite z-score in experiment [1] is 1.41; in [3], 0.135; in experiment [4] it was 1.17; in experiment [5] it was -0.284; in experiment [6], -0.0792; in experiment [7], -0.229. The results for the composite z-score in experiment [8], in experiment [9] and in experiment [10] were 0.437, 0.866 and 1.3, respectively. In experiment [2], this molecule registered a z-score of -0.212.

Consider `C[N+](C)(C)CCCCNC(=O)[C@H]1C[C@H]2C(=O)N[C@@H](Cc3ccccc3)C(=O)N2[C@H]1c1ccc(O)cc1`, for which the composite z-score was -0.0021 in experiment [1]; 0.686 in experiment [3]; -0.494 in experiment [4]; 0.565 in experiment [5]; -0.0944 in experiment [6]; 0.442 in experiment [7]. Further, the values for the composite z-score in experiment [8], in [9] and in experiment [10] were 0.0209, 0.427 and 1.56, respectively. In experiment [2], this molecule registered a z-score of -0.72.

On to `OC([C@@H]1CC(c2ccccc2)=NO1)[C@H]1CC(c2ccccc2)=NO1` (stereo not given in full), for which the composite z-score in experiment [1] was -0.0304; in experiment [3], 0.176; in experiment [4], -0.181; in [5], -0.416; in [6], 0.0317; in experiment [7], -0.214. Also, the figures for the composite z-score in experiment [8], in experiment [9] and in experiment [10] were -0.234, 0.11 and -0.0544, respectively. For the same molecule, in [2], the z-score turned out to be 0.341.

`CC(C)(C)OC(=O)CC[C@]12N=C(c3ccc(OCCCO)cc3)O[C@H]1c1ccccc1N(CCS(=O)(=O)c1ccccc1)C2=O`: the composite z-score in experiment [1] is 1.39; in [3] it was 0.497; in experiment [4] it was 0.234; in [5] it was -0.353; in experiment [6], 0.0706; in experiment [7], 0.287. The composite z-score in [8] is -0.344; in experiment [9], 0.751; in experiment [10], 1.41. Besides, the z-score in experiment [2] is -0.664.

Consider `CC(C)[C@@H](CO)NC(=O)[C@H]1[C@@H](c2ccccc2)N(c2ccccc2)O[C@@H]1C`, for which the composite z-score in experiment [1] is 0.0503; in [3], 0.28; in experiment [4], -0.31; in experiment [5], -0.354; in [6], -0.148; in [7] it was -0.186. Moreover, the composite z-score in experiment [8] is -0.181; in experiment [9], 0.382; in experiment [10] it was 0.0366. In experiment [2], this molecule came in with a z-score of 0.0505.

With `O=C1OCCC=C[C@H]2OC34C=CCN(CCN5CCOCC5)C(=O)[C@H]3N(CCCCCCO)C(=O)[C@@H]4C12` (stereo not given in full), the composite z-score in experiment [1] was -0.149; in [3], -0.0529; in [4], -0.304; in experiment [5], -1.07; in experiment [6] it was -0.178; in experiment [7] it was -0.289. The values for the composite z-score in [8], in experiment [9] and in experiment [10] were -0.484, 0.551 and -0.288, respectively. In experiment [2], this molecule registered a z-score of -0.135.

In the case of `COC(=O)[C@@]1(Cc2ccc(OC)cc2)[C@H]2c3cc(C(=O)N4CCCC4)n(Cc4ccsc4Br)c3C[C@H]2CN1C(=O)c1ccccc1`, the composite z-score is 1.27 in experiment [1]; -0.857 in [3]; 1.1 in experiment [4]; 0.696 in experiment [5]; -0.0944 in experiment [6]; -0.237 in experiment [7]. For the same molecule, the values for the composite z-score in [8], in experiment [9] and in [10] were 1.48, 0.254 and 0.218, respectively. The z-score in experiment [2] is -3.66.

`CN1C(=O)C2C=CC(C(O)c3ccc(I)cc3)N(N3CCCCC3)C2C1=O` (stereo not given): the composite z-score in [1] was 1.43; in [3], 0.0759; in experiment [4], 1.64; in experiment [5], 0.219; in experiment [6], 0.0599; in [7], 0.184. Further, the composite z-score in experiment [8] is 1.34; in experiment [9], 1.19; in experiment [10] it was 1.22. The molecule further showed a z-score in experiment [2] of -0.435.

As for `CCCCCCC#C[Si](O[C@H](c1ccccc1)c1cn([C@H](CO)Cc2ccccc2)nn1)(C(C)C)C(C)C`, the composite z-score in experiment [1] is 0.205; in [3], -0.154; in [4] it was -0.27; in experiment [5], 0.105; in [6], -0.096; in experiment [7], 0.298. Moreover, the composite z-score in experiment [8] was -0.443; in experiment [9] it was 0.8; in experiment [10], -0.218. The molecule further returned a z-score in experiment [2] of -0.462.

For `[N-]=[N+]=NCc1ccccc1C[C@]1(C(=O)N2CCOCC2)N=C(c2ccc(OCCCO)cc2)O[C@H]1c1ccccc1N=[N+]=[N-]`, the composite z-score in [1] is 1.44; in [3], 0.536; in experiment [4] it was 1.14; in experiment [5] it was 0.792; in [6], 0.0873; in experiment [7], 0.385. In addition, the composite z-score is 0.49 in [8], 1.73 in experiment [9] and 1.14 in experiment [10]. Further, in experiment [2], the z-score was -2.21.

Consider `CC(C)(C)OC(=O)CC[C@@]1(C(N)=O)N=C(c2ccc(OCCCO)cc2)O[C@@H]1c1ccccc1`, for which the composite z-score in experiment [1] is 1.38; in [3] it was -0.289; in experiment [4], 0.31; in experiment [5], -0.216; in experiment [6], -0.0512; in [7] it was -0.419. For the same molecule, the values for the composite z-score in experiment [8], in experiment [9] and in experiment [10] were -0.534, 1.2 and 0.646, respectively. Besides, the z-score in [2] turned out to be 0.14.
